Compounds with a hit are over-represented: about 6% of the library has one in this group of screens.
D3 antag: blocks the human D3 dopamine receptor | P35462 | D3R cells, DiscoveRx beta-arrestin luminescence, antagonist mode; active compounds read low | max response, negative = inhibition, % | hit rate 2.5% among 360,000 | AID 652054; in the data active means max response below about -50%; inconclusive means no clear call, values can overlap the other calls; further: on the % scale 0 is the no-effect control and ±100 the full control effect
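Cells expressing the human receptor were seeded at 1500 cells/well, incubated overnight at 37 degrees C in 5% CO2, then exposed to library compounds with dopamine controls for 90 minutes at 37 degrees C before luminescent detection.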
D1 PAM: potentiators of human D1 dopamine receptor. P21728. HEK293 TREx D1 cells, calcium flux, dopamine EC20 potentiation. potentiation, % at 10 µM. hit rate 0.036% among 360,000. AID 504651; in the data active means potentiation above about 30%; further: 0% is about no effect
Target sequence (P21728 whole entry, looked up): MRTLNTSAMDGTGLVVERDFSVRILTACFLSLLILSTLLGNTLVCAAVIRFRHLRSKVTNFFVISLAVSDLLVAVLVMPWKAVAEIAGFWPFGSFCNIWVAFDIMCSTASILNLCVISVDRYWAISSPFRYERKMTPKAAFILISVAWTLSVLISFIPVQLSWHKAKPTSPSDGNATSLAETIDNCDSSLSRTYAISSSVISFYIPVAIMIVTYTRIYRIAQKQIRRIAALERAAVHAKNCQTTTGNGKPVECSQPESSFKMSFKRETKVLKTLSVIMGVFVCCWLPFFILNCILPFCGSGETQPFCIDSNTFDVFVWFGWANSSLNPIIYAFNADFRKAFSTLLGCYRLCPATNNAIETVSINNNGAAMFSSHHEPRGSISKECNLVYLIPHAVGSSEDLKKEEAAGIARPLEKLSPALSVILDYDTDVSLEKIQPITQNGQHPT
DRD3 agonist: D3 dopamine receptor (human) agonism | D3R DiscoveRx beta-arrestin cells, luminescence, 90 min | hit rate 0.58% among 410,000 | P35462 | max activation, %; in the data active means max activation above about 30%; further: 0% is about no effect
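Cells at 1500/well, incubated overnight, then treated with pinned compounds (dopamine as control) for 90 min at 37 degrees C. DiscoveRx reagent added for 30 - 60 minutes at room temperature; luminescence read.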
D1 antagonist: human D1 dopamine receptor antagonism; P21728; HEK293 TREx D1 cells, calcium flux, dopamine EC80; active compounds read low; activity change, negative = inhibition, % at 10 µM; hit rate 3.2% among 360,000; in the data active means activity change below about -30%; further: on the % scale 0 is the no-effect control and ±100 the full control effect
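Allosteric or orthosteric antagonism assessed as attenuation of the calcium response to EC80 dopamine, added 180 s after compound, in induced HEK293 Trex D1 cells loaded with no-wash calcium dye.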
D1 agonist: activates the human D1 dopamine receptor; hit rate 1% among 360,000; HEK293 T-REx D1 cells, calcium flux, agonist mode; activation, % at 2 µM; P21728; in the data active means activation above about 30%; further: 0% is about no effect
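Agonism was scored from calcium flux recorded over 180 s (1 read/s) after pintool compound addition, following a 10-cycle baseline. Cells were inducible force-coupled HEK293 TREx D1, plated overnight at 30 C and loaded with no-wash calcium dye.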
* hit, by the source's call; ? = inconclusive; nt = no result shown; ! = not confirmed by another sample.

SMILES | D3 antag | D1 PAM | DRD3 agonist | D1 antagonist | D1 agonist
O=C(Cc1ccccc1)NCCC1=CCCCC1 | -7.1 | 0.8 | -2.8 | 3.5 | -0.3
CC1(C(=O)NC2CCN(Cc3ccccc3)CC2)CCN1Cc1ccc(OC(F)(F)F)cc1 (centres undefined) | -65.4* | nt | -13.3 | nt | nt
CCCCC1Cc2[nH]c(=S)[nH]c(=O)c2C(C(C)C)O1 (centres undefined) | 0.0 | nt | -1.5 | nt | nt
COc1ccc(OC)c(C(=O)c2ccccc2)c1 | -5.8 | -7.2 | -9.8 | -18.5 | 1.1
O=c1c2ccccc2nc2c3ccccc3c(NCc3ccco3)nn12 | 15.7 | 1.2 | 6.7 | -15.2 | 0.6
O=C(Nc1ccc(N2CCOCC2)c(Cl)c1)c1ccc(-n2cnnc2)cc1Cl | 21.4 | -7.8 | 2.3 | 9.4 | 5.1
Cc1ccc(Cl)cc1Nc1sc(C(=O)c2ccc(F)cc2)c(N)c1S(C)(=O)=O | nt | -4.0 | -6.2 | 6.2 | 9.1
O=C(CCCc1ccccc1)NCCC1=CCCCC1 | -4.8 | -3.6 | -0.2 | -10.0 | -0.4
CC(C)C[C@H](NC(=O)c1nc[nH]c1C(=O)NCc1ccccc1)C(=O)OCc1ccccc1 | -52.6* | -3.2 | -3.8 | 3.5 | 11.2
COC(=O)C1CCN(C(=O)Cc2ccc(C)cc2)CC1 | 0.1 | 1.1 | 1.9 | -1.8 | 1.5
COc1cccc(OC)c1OCCN1CCC(C(=O)NC(c2ccccc2)c2ncccc2C)CC1 (centres undefined) | ? | nt | -17.5 | nt | nt
COc1cccc(-c2nn(-c3ccc(C)cc3)cc2C(=O)N(C)CC(=O)Nc2cccc(F)c2)c1 | 0.0 | nt | 2.7 | -32.2* | 10.9
Oc1ccc(N=Nc2ccc3c(c2)OCCO3)c2ncccc12 | -66.4* | 7.8 | -24.1 | 2.1 | 40.8*
C=CCn1c(SCC#N)nnc1-c1ccc2ncccc2c1 | -11.8 | -2.5 | 3.0 | -10.5 | 0.8
Cc1cc(C)cc(C(=O)NC(CC(N)=O)c2ccc(N3CCC(Br)CC3)c([N+](=O)[O-])c2)c1 (centres undefined) | 0.0 | -5.6 | 32.0* | -6.3 | 1.3
c1ccc(CC[C@@H]2CC[C@@H](CCc3ccccc3)N2)cc1 | -87.8* | -1.4 | -13.7 | nt | 14.5
Cc1ccccc1NC(=O)C(=O)NCCCN1CCOCC1 | -2.4 | -0.4 | -0.9 | -1.7 | 1.5
CC1CN(C(=O)Cn2c(=O)oc3ccccc32)CC(C)O1 (centres undefined) | -9.5 | -0.6 | 4.1 | -6.2 | 5.5
Cc1ccc(NC(=O)C2CCN(S(=O)(=O)c3c(C)noc3/C=C/N(C)C)CC2)cc1 | -11.4 | 1.1 | -2.0 | -3.2 | 0.0
O=C(CCC(=O)c1ccc(F)cc1)NCC1(N2CCCCC2)CCCCC1 | -88.5* | -0.3 | -11.5 | -5.0 | 0.7
CC1=CC(C)(C)NC(=S)N1c1ccc(C)c(C)c1 | -10.5 | 2.8 | -8.8 | -30.8* | 59.6*
COC(=O)c1sccc1S(=O)(=O)N(CC(=O)Nc1cc(C)cc(C)c1)c1ccc(Cl)cc1 | nt | -1.9 | -2.9 | 9.5 | 6.0
Cc1cc2cc(CN(Cc3cccs3)C(=S)NCC3CCCO3)c(=O)[nH]c2cc1C (centres undefined) | 21.8 | -0.1 | 2.0 | 14.2 | 8.9
CCOc1ccc(C2=CC(c3cc(Br)ccc3F)n3ncnc3N2)cc1Cl (centres undefined) | nt | -8.1 | 0.6 | -85.5* | 9.3
Oc1c(C=Nc2cccnc2)sc2ccccc12 | -65.2* | 4.2 | -3.7 | 8.7 | 5.0
SMILES | D3 antag | D1 PAM | DRD3 agonist | D1 antagonist | D1 agonist
CCCNC(=O)C1(C)CCCN(Cc2csc(-c3ccccc3)n2)C1 (centres undefined) | -66.3* | nt | 44.8* | nt | nt
Cc1ccc(S(=O)(=O)N(CC(=O)N(C(C)C)C(C)C)C(=O)N2CCN(C)CC2)cc1 | 5.9 | -9.5 | -5.9 | -0.6 | 1.1
COc1ccccc1-c1ncn(Cc2cccc(-c3ccccc3)c2)c1-c1ccco1 | ? | nt | -13.5 | nt | nt
CCCOc1ccc(C(=O)N2CCCC2C(=O)O)cc1 (centres undefined) | -60.9* | 0.3 | 1.1 | -3.8 | 1.4
O=C(NCCOc1ccccc1)c1ccccc1Cl | -15.3 | 0.6 | -20.0 | -1.9 | 5.6
N#CC1=C(N)Oc2ccc3ccc(O)cc3c2C1c1cccnc1 (centres undefined) | -15.9 | -7.4 | 3.4 | -76.0* | 1.3
COc1ccc(S(=O)(=O)Nc2c(NC3CCCCC3)c3ccccc3oc2=O)cc1 | -1.7 | -8.1 | 1.3 | -31.4* | 0.3
O=[N+]([O-])c1cccc(COc2cccc(CN3CCOCC3)c2)c1 | -64.6* | nt | -36.9 | nt | nt
Fc1ccc(Br)cc1C1C=C(c2cccnc2)Nc2ncnn21 (centres undefined) | 3.7 | 5.2 | -0.4 | 3.6 | 2.1
Cc1cccnc1C(NC(=O)C1CCN(CCOc2ccc(F)cc2)CC1)c1ccc(F)cc1 (centres undefined) | -71.4* | nt | -15.1 | nt | nt
CC(C)(O)C#Cc1ccc(C(=O)N2CCN(C(=O)c3ccco3)CC2)cc1 | -15.5 | -1.1 | -1.7 | 11.7 | 2.1
O=C(Cn1c(=O)n(-c2cccc(Cl)c2)c(=O)c2sc3ccccc3c21)N1CCCC1 | nt | 1.1 | 3.6 | -0.3 | -0.5
Cc1ccc(C(c2cc(Cl)c3cccnc3c2O)N2CCN(C)CC2)cc1 (centres undefined) | -117.7* | -7.2 | -31.4 | -2.6 | -1.3
CN1CCN(c2nc(-c3cccc([N+](=O)[O-])c3)nc3ccccc23)CC1 | -23.6 | -3.0 | -18.0 | 1.0 | 3.4
CC(=O)NS(=O)(=O)c1ccc(NC(=O)CC(C)c2ccccc2)cc1 (centres undefined) | -10.2 | -3.4 | -4.1 | -0.8 | -0.2
CC1(C)CC(=O)C(C=Nc2ccc(O)c(N=CC3=C(O)CC(C)(C)CC3=O)c2)=C(O)C1 | 4.3 | -0.6 | 8.6 | 28.0 | 1.2
COc1cccc(CNC(=O)N2CCc3c(sc4c3CCCC4)C2c2ccc(F)cc2)c1 (centres undefined) | nt | -0.1 | 20.0 | 5.3 | 4.7
CC(C)c1ccc(-n2cnn(-c3ncccc3[N+](=O)[O-])c2=O)cc1 | -83.2* | 6.8 | -20.2 | -7.7 | 3.7
CC1c2ccccc2SC(CCCN(C)C)c2ccccc21 (centres undefined) | ? | -1.2 | -6.5 | -47.7* | 47.9*
COc1cc(CNCc2cccc3ccccc23)cc(OC)c1 | ? | -7.8 | -4.4 | 0.0 | 17.1
CC1(C)CC(=O)c2c(O)cc(OCC(=O)Nc3ccc(CCO)cc3)cc2O1 | 17.2 | -6.4 | 34.0* | -8.1 | 9.6
Cc1cccc(NC(=O)C2CCN(S(=O)(=O)c3ccc4c(c3)OCCO4)CC2)n1 | -53.6* | -3.8 | -4.8 | 1.8 | 12.0
Cn1nnnc1SCC(=O)Nc1cccc([N+](=O)[O-])c1 | -7.7 | -2.0 | 1.4 | 7.7 | 0.3
